APP 5UTR inh: inhibitors of APP translation via 5'UTR reporter, primary screen, APP 5'UTR luciferase, SH-SY5Y cells | SH-SY5Y APP 5'UTR-luciferase reporter, luminescence | inhibition, % at 2 µM | 0.82% of 190,000 active | AID 1285, 2008;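 active means inhibition above a set limit, derived from the sample mean plus 3 SD, cut at about 45% in these data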
KLF5 inhibitor: KLF5 expression inhibitors, primary screen, DLD-1 cells, luminescence | DLD-1 KLF5 promoter-luciferase reporter | inhibition, % at 5 µM | 0.23% of 290,000 active | AID 1700, 2009;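 active means inhibition above a per-plate limit of that plate's mean compound inhibition plus 3 SD, cut at about 60% in these data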;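 further: higher means less KLF5 promoter-driven luciferase light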
BaF3 tox: parental Ba/F3 cell viability inhibition, counter-screen for JAK2V617F inhibitor project, murine pro-B, CellTiter-Glo luminescence | CellTiter-Glo ATP luminescence | inhibition, % at 5.6 µM | 1.1% of 220,000 active | AID 1486, 2009;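 active means inhibition above a per-campaign cutoff, the mean inhibition of all tested compounds plus 3 SD, cut at about 27% in these data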
aSyn 5UTR inh: MLPCN primary screen, SNCA 5' untranslated region; alpha-synuclein 5'UTR reporter, inhibitor activity; inhibition, % (tested at 7.5 µM); 0.82% of 300,000 active; in the data active means inhibition above about 60%;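 further: H4 neuroglioblastoma cells stably carrying SNCA 5'UTR luciferase fusion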
Ba/F3 V617F tox: reduced viability of JAK2V617F-dependent Ba/F3 cells, primary screen, JAK2V617F inhibitor project, cell-based, Ba/F3 EpoR-JAK2V617F, luminescence; inhibition, % at 5.6 µM; AID 1446, 2008; ATP luminescence; 1.1% of 220,000 active;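 active means inhibition above the campaign mean plus 3 SD over all tested compounds, cut at about 24% in these data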;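 further: cytokine-independent growth of Ba/F3 cells driven by EpoR plus mutant JAK2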
IEC-6 tox: cytotoxicity in IEC-6 intestinal epithelial cells, primary screen, cytotoxicity control for KLF5 inhibitor project, cell-based, luminescence; IEC-6 cytotoxicity, luminescence viability; inhibition, % at 5 µM; 0.78% of 290,000 active; AID 1825, 2009; in the data active means inhibition above about 22%
A number is an active result; . = inactive; ? = inconclusive; / = no result shown. Only some compounds are listed: those with a hit (about 2.2% of all), similar ones and a draw of the others.

SMILES | APP 5UTR inh | KLF5 inhibitor | BaF3 tox | aSyn 5UTR inh | Ba/F3 V617F tox | IEC-6 tox
O=C(O)c1c(C(=O)O)c(-c2ccc(Br)cc2)n2c1CSC2 | / | . | / | . | / | .
CC(=O)C1=NN(c2ccccc2)C(c2cccs2)N1c1ccc(N(C)C)cc1 (stereo not drawn) | . | . | 70 | . | 81 | .
N#Cc1nc(COc2ccc(F)cc2)oc1N1CCC(Cc2ccccc2)CC1 | 66 | . | . | . | . | .
CC1=CC(=C2C=CC(=O)C=C2)C=C(C)N1C | / | . | 60 | . | 73 | .
CC1Cc2ccccc2N1S(=O)(=O)c1cccc(C(=O)NCCCO)c1 (stereo not drawn) | . | . | . | . | . | .
Cc1ccccc1C(=O)Nc1cccc(NC(=O)c2cccnc2)c1 | / | . | / | . | / | .
CC1CCCCN1S(=O)(=O)c1ccc(C(=O)Nc2nnc(-c3ccncc3)o2)cc1 (stereo not drawn) | . | . | . | . | . | .
CC(C)CCNC(=O)c1ccc(OC2CCN(S(=O)(=O)N(C)C)CC2)cc1 | . | . | 26.7 | . | . | .
COc1cc2c(cc1OC)C(c1ccccc1)=NCC2 | . | . | . | . | . | .
Cc1cccc(Cc2nnc(CCC(=O)N(CC3CC3)CC3CCCO3)o2)c1 (stereo not drawn) | . | . | . | . | . | .
O=C(N/N=C(\c1ccccc1)c1cccnc1)c1ccc(O)cc1 | / | . | / | . | / | .
COc1ccc(-n2c(N)c(C(=O)Nc3c(C)n(C)n(-c4ccccc4)c3=O)c3nc4ccccc4nc32)cc1 | / | . | . | . | . | .
Cc1cccc(NC(=O)/C=C/c2ccc([N+](=O)[O-])s2)c1 | 88 | . | . | . | . | .
Cc1ccc2c(c1)S/C(=C/c1ccc[n+](CCO)c1)N2C | . | . | 68 | . | 87 | .
O=C(/C=C/c1ccccc1)Nc1cccnc1 | / | . | / | . | / | .
COc1cc(C(=O)Nc2ccccn2)cc(OC)c1OC | . | . | . | . | . | .
Nc1nc(NC(=O)c2ccc(F)cc2)ns1 | / | / | / | . | / | /
CCc1ccc(-c2nc(CSCC(=O)NCc3ccco3)c(C)o2)cc1 | 47 | . | . | 77 | . | .
O=S(=O)(c1cccc(C(F)(F)F)c1)N1CCCC1c1cccnc1 (stereo not drawn) | / | . | 32.1 | . | . | .
O=C1c2cccc3c([N+](=O)[O-])ccc(c23)C(=O)N1c1ccccn1 | 81 | . | . | . | . | .
Cc1ccc(-c2nc(-c3ccccc3)no2)cc1 | . | . | . | ? | . | .
CN1/C(=C\C(=S)NC(=O)c2cccc(Br)c2)C(C)(C)c2ccccc21 | . | . | 63.6 | . | 58.6 | .
O=C(COC(=O)[C@@H]1CCCN1C(=O)c1cccs1)Nc1ccc(F)cc1[N+](=O)[O-] | . | . | . | . | . | .
CN(N=Nc1cccc([N+](=O)[O-])c1)c1cccc([N+](=O)[O-])c1 | . | . | . | . | . | .
CC1(C)CC(=O)C(CC2=C(O)CC(C)(C)CC2=O)C(=O)C1 | 53 | . | . | . | . | .
SMILES | APP 5UTR inh | KLF5 inhibitor | BaF3 tox | aSyn 5UTR inh | Ba/F3 V617F tox | IEC-6 tox
CC(C)c1ccc(-n2c(-c3ccccc3)c[n+]3c2CCc2ccccc2-3)cc1 | . | . | 92 | 78 | 99 | 41
Cn1c(-c2ccc3ccccc3n2)[n+](C)c2ccccc21 | / | . | 63 | . | 89 | .
CC(=O)Nc1cc[n+](C(C)C(=O)c2ccc(Br)cc2)cc1 (stereo not drawn) | . | . | 37 | . | 40 | .
Cc1nc(Nc2nc3c(c(=O)[nH]2)CCC3)nc2ccccc12 | / | / | / | 126 | / | /
COc1ccc(C(=O)Nc2cnn(Cc3ccc(Cl)cc3)c2)cc1OC | . | . | 36 | . | 35 | .
CC1CCCN(S(=O)(=O)c2ccc(C(=O)Nc3nnc(-c4ccccc4Cl)o3)cc2)C1 (stereo not drawn) | . | . | . | 78 | . | .
CCCCN(C)S(=O)(=O)c1ccc(C(=O)Nc2nnc(C3=COCCO3)o2)cc1 | . | . | . | . | . | .
CCCCOc1ccc(Br)cc1CSC(=N)N | 52 | . | 34 | . | 30 | .
CCN(CC)CCSc1nnc2c3ccccc3n(Cc3ccccc3)c2n1 | / | . | 49 | . | 29 | .
Cc1ccc2cc3c(N)c4c(C)ccc(C)c4nc3nc2c1 | 56 | . | . | . | . | .
Oc1ccc(Br)cc1/C=N/Nc1nc(N2CCCCC2)nc(N2CCOCC2)n1 | . | . | . | . | . | .
O=C1CC(c2ccc(O)cc2)Oc2cc(O)cc(O)c21 (stereo not drawn) | . | . | . | . | . | .
CC(=O)c1ccc(NC(=O)C2CCN(S(=O)(=O)c3cccnc3)CC2)cc1 | / | . | / | . | / | .
CCOc1ccccc1NC(=O)CN1CCN(C(=O)C2CCCO2)CC1 (stereo not drawn) | / | . | / | . | / | .
CCOC(=O)C1=C(C)N=c2s/c(=C\c3cccn3C)c(=O)n2C1c1cccc(OC)c1OC (stereo not drawn) | . | . | 96.0 | . | . | .
COc1ccc(NC2=CC(=O)CC(c3ccccc3)C2)c(OC)c1 (stereo not drawn) | . | . | 43 | . | 39 | .
CC(=O)c1ccc(COC(=O)Cc2ccc([N+](=O)[O-])cc2)cc1 | / | . | / | . | / | .
CC1CCC/C(=N/Nc2ccc([N+](=O)[O-])cc2[N+](=O)[O-])C1 (stereo not drawn) | 79 | . | . | . | . | .
Fc1ccc2[nH]c3c(N4CCc5ccccc5C4)ncnc3c2c1 | / | . | 55 | . | 44 | .
O=C(CSCc1ccco1)N1CCc2ccccc21 | / | . | / | . | / | .
O=C(COc1ccccc1[N+](=O)[O-])Nc1cccc(C(=O)Nc2ccccc2C(=O)O)c1 | / | . | / | . | / | .
CC(C)N=c1scc(-c2ccco2)n1/N=C/c1ccc(O)c(O)c1 | . | . | 73 | / | 96 | .
O=C(CC1C(=O)NCCN1CC1CCCCC1)NC1(c2ccccc2)CC1 (stereo not drawn) | . | . | . | . | . | .
C/C(=N\NC(=O)c1cc(-c2cccnc2)nc2ccccc12)c1ccccc1O | 56 | . | . | 86 | . | .
COc1cc2c(cc1NC(=O)COc1ccc3ccccc3c1)oc1ccccc12 | 46 | . | . | . | . | .
SMILES | APP 5UTR inh | KLF5 inhibitor | BaF3 tox | aSyn 5UTR inh | Ba/F3 V617F tox | IEC-6 tox
CC1CC(=O)c2c(cc3c(-c4c(O)cc(O)c5c(O)c6c(cc45)OC(C)CC6=O)c(O)cc(O)c3c2O)O1 (stereo not drawn) | 50 | . | . | 70 | . | .
Cc1ccc(CSc2nnc(SCC(=O)N/N=C/C=C/c3ccco3)s2)cc1 | . | . | . | . | . | .
N#CC(Sc1ccccn1)c1ccc(Cl)cc1Cl (stereo not drawn) | . | . | 40 | . | 28 | .
CCn1c(=NC(=O)c2ccc(S(=O)(=O)N3CCOCC3)cc2)sc2cccc(OC)c21 | . | . | 42 | . | 35 | .
O=C(C[n+]1cc(-c2ccccc2)n2c1CCCCC2)c1ccc(Cl)cc1 | . | . | 56 | . | 53 | .
CS(=O)(=O)N1CCN(c2ccccc2[N+](=O)[O-])CC1 | . | . | . | . | . | .
